Reference: PubChem BioAssay
Calls of active or inactive are those of the source.

Key:
[1] = target: Albumin (Bos taurus) (UniProt P02769); assay: compounds binding labelled BSA control protein – biochemical, small-molecule microarray, Alexa647 label, 635/667 nm fluorescence, artefact control for SMM control protein annotation, profiling panel (AID 1118); conditions: BSA-A647 binding, fluorescence 635 nm, higher = more signal;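 note: score merges 667 nm emission intensity and signal-to-noise per printed compound spot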
Chain of Albumin (Bos taurus) (P02769 whole entry, looked up): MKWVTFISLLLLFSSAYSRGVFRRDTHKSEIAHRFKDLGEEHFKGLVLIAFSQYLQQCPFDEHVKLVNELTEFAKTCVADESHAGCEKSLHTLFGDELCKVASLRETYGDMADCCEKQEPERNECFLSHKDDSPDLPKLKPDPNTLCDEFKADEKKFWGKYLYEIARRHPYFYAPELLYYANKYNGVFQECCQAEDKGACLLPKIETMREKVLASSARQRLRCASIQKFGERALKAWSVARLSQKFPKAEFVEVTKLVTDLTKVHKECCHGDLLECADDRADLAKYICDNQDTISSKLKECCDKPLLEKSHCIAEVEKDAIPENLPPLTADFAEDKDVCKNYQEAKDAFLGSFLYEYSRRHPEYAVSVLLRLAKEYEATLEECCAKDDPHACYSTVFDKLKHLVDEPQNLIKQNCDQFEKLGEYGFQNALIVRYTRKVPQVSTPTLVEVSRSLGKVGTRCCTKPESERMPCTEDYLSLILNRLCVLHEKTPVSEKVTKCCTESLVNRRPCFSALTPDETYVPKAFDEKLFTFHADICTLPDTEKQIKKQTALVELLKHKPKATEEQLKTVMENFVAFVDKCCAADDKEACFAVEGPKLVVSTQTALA

[2] = probe aXIP binding to arrayed compounds – biochemical, NeuroSMM set, 635/667 nm fluorescence, primary screen (AID 1119); conditions: small-molecule microarray, higher = more signal, called active from +8 up or from −8 down;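 note: probe is the protein aXip251-270 applied at 1 µg/mL to compound-printed slides; binding of probe to printed compounds measured as 667 nm fluorescence plus signal to noise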
[3] = probe aNOTCH3 binding on compound microarray – biochemical, small-molecule microarray, 635/667 nm fluorescence, primary screen (AID 1120); conditions: higher = more signal;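 note: probe is a biotin-tagged antibody raised against NOTCH3 rather than NOTCH3 protein; score merges spot fluorescence near 667 nm with spot signal to noise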
[4] = probe aNOTCH2 binding on compound microarray – biochemical, small-molecule microarray, 635/667 nm fluorescence, primary screen (AID 1121); conditions: higher = more signal;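 note: score merges feature fluorescence read at 667 nm with its signal to noise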
[5] = target: Carbonic anhydrase 2 (Homo sapiens) (UniProt P00918); assay: compounds binding carbonic anhydrase 2 – biochemical, small-molecule microarray, Alexa647-labelled CAII, profiling panel (AID 1122); conditions: CAII-A647 binding fluorescence, higher = more signal
[6] = COS7 lysate on small-molecule microarray, probe aHis, 635 nm (AID 1123); conditions: COS7 cell lysate, fluorescence, higher = more signal;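 note: z-score combines 667nm fluorescence intensity with signal-to-noise per printed compound spot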
[7] = probe aLAP1 signal on lysate-treated microarray – cell lysate, small-molecule microarray, COS7 lysate, primary screen (AID 1124); conditions: probe aLAP1, fluorescence, higher = more signal;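 note: lysate comes from COS7 cells expressing LAP1 and is applied at 0.3 µg/mL; score merges spot fluorescence near 667 nm with signal-to-noise over triplicate slides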
[8] = tested on: Sam68 (KHDRBS1); assay: compounds binding KHDRBS1 protein – biochemical, small-molecule microarray, 635 nm fluorescence, primary screen (AID 1125); conditions: higher = more signal;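 note: score merges 667 nm channel intensity with signal to noise over triplicate slides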
[9] = tested on: Chordin-like protein 2 (CHRDL2); assay: compounds binding chordin-like 2 – biochemical, small-molecule microarray, 635 nm fluorescence, primary screen (AID 1126); conditions: fluorescence 635 nm, higher = more signal;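 note: printed compound slides probed with Chrdl2 protein at 4 µg/mL for 1 h at 4 C; score merges 667 nm emission intensity with signal to noise over three replicate slides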
[10] = target: Concanavalin-A (Canavalia ensiformis) (UniProt P02866); assay: compounds binding concanavalin A lectin – biochemical, small-molecule microarray, Alexa647 label, 635 nm, artefact control for SMM control protein annotation, primary screen (AID 1127); conditions: ConA-A647 binding fluorescence, higher = more signal;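 note: z combines 667 nm emission intensity with signal-to-noise across three replicate slides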
Chain of Concanavalin-A (Canavalia ensiformis) (P02866 whole entry, looked up): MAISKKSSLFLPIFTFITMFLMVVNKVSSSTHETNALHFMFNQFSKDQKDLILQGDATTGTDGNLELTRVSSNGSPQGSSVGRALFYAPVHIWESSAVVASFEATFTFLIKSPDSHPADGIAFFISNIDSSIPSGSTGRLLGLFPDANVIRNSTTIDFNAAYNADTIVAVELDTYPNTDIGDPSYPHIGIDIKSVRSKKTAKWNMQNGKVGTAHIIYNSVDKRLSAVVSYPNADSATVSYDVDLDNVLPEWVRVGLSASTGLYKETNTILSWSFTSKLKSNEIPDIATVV

SMILES	composite z-score [1]	composite Z-score [2]	composite z-score [3]	composite z-score [4]	composite z-score [5]	composite z-score [6]	composite z-score [7]	composite z-score [8]	composite z-score [9]	composite z-score [10]
Cc1ccc(S[C@]2(C(=O)NCC(C)C)CC(=O)N(Cc3ccccc3Cl)[C@@H]2c2ccc(CO)cc2I)cc1	-0.253	0.0894 (inactive)	-0.179	-0.127	0.763	0.363	0.142	0.245	-0.332	-0.395
NCCCCCCNC(=O)[C@@H]1C[C@@H]2C(=O)N3CCC[C@H]3C(=O)N2[C@@H]1c1ccc(O)cc1	0.654	-0.259 (inactive)	-0.0647	-0.182	0.291	1.32	0.81	1.25	0.417	1.15
Cc1ccc(S[C@]2(C(=O)NCC(F)(F)F)CC(=O)N(Cc3ccccc3)[C@@H]2c2ccc(CO)cc2)cc1	-0.597	0.363 (inactive)	-0.115	-0.119	0.699	0.973	-0.0477	0.619	-1.23	-0.643
O=C1NC(=O)C2C1C=CC(C(O)c1c(F)cccc1Cl)N2Nc1ccccn1 (stereo not given)	0.179	-0.527 (inactive)	-0.0009	0.0203	0.805	-0.42	1	0.0076	0.676	-0.453
C=CC[C@@H](OC(=O)Nc1ccc(OC)cc1)c1ccc(OCCO)cc1	0.384	0.166 (inactive)	-0.46	-0.0911	0.709	0.31	-0.347	-0.661	-2	-1.54
CC(C)C(=C=CC[C@@H](O)c1ccccc1OCCO)C[C@@H](O)COCc1ccccc1	-0.111	0.477 (inactive)	-0.132	0.0363	0.813	1.37	0.641	0.773	0.0362	0.639
C=CCOC(=O)[C@H]1[C@@H]2C(=O)O[C@@H](c3ccccc3)[C@@H](c3ccccc3)N2[C@@H](c2ccc(OCCOC(=O)[C@H]3C[C@H]4C(=O)N[C@@H](Cc5ccccc5)C(=O)N4[C@H]3c3cccc(OCCO)c3)cc2)[C@]12C(=O)Nc1ccc(I)cc12	-0.291	1.02 (inactive)	0.071	-0.117	0.487	-0.0456	0.335	1.28	1.25	1.12
CC(C)N1C(=O)[C@@]2(c3ccc([N+](=O)[O-])cc3)CC(=O)N(C3CCCCC3)[C@@H]2c2ccc(CO)cc21	-0.545	0.633 (inactive)	-0.215	-0.12	0.222	-0.0857	0.398	0.123	0.208	0.684
COc1ccc(C(O)C2C=CC3C(=O)N(c4ccccc4)C(=O)C3N2Nc2ccccc2)cc1OCc1ccccc1 (stereo not given)	0.853	0.153 (inactive)	0.505	-0.0798	0.503	3.06	0.0392	1.31	-0.356	1.09
CN(C)CCCNC(=O)[C@@H]1c2ccccc2C(=O)N(Cc2ccc(OC(F)(F)F)cc2)[C@H]1c1ccc(CO)cc1	-0.298	0.729 (inactive)	0.0469	-0.115	0.398	1.4	0.602	1.26	0.151	0.675
CCOC(=O)C[C@H]1[C@H](OC(=O)c2ccc(C(=O)c3ccccc3)cc2)[C@@H](NC(=O)c2ccc3ccccc3c2)c2cc(OCCCO)ccc2N1C(=O)c1ccccc1	0.362	0.224 (inactive)	0.0893	0.127	0.197	1.26	0.8	1.32	-0.257	1.04
COC(=O)c1c(CC[C@@H](CO)NC(=O)N[C@H](Cn2cc(-c3ccccc3C)nn2)C(C)C)oc(C(C)=O)c1C(=O)OC	0.119	-0.115 (inactive)	-0.0731	-0.075	0.0708	-0.363	-0.108	-1.08	-0.767	0.43
COC(=O)C[C@H]1O[C@]2(C(=O)N(C)c3ccccc32)[C@@H](C)[C@@H]1[Si](C)(C)c1ccc(C)cc1	0.683	0.397 (inactive)	-0.113	-0.117	0.0614	0.311	0.218	1.16	0.0565	0.379
